Shown are actives, neighbours in structure and some others; about 4.6% of the full set was active somewhere.
TRHR agonist: activates the human TRH receptor. AID 493084. 0.18% of 360,000 active. TRHR cells, calcium flux fluo-8, FDSS agonist mode. activation, % at 2 µM. P34981; also: 0% is about no effect
Target sequence (P34981 whole entry, looked up): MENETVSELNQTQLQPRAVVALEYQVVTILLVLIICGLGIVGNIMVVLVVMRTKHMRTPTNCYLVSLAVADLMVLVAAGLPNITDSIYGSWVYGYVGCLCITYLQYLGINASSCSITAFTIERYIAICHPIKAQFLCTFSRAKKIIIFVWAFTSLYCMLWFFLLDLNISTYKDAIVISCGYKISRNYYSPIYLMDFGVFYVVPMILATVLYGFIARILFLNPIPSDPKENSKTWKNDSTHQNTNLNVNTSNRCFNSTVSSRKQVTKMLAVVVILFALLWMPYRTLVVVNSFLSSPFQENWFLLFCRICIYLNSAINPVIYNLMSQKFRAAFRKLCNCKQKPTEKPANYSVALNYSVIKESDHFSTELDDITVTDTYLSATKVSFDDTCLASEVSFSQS
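TRHR-expressing cells, plated overnight in medium with 10% serum, were loaded with fluo-8 calcium dye at room temperature. After a 10 s baseline, library compound was pin-added and calcium release was recorded kinetically (ex 480/em 530) as agonist response.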
D1 antagonist: antagonists of human D1 dopamine receptor; activity change, negative = inhibition, % at 10 µM; 3.2% of 360,000 active; P21728; HEK293 TREx D1 cells, calcium flux, dopamine EC80; stronger effect = lower value; in the data active = activity change below about -30%; also: % is scaled to controls: 0 for no effect and ±100 for the full control effect
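Cells carrying a force-coupled, tetracycline-inducible human D1 receptor report calcium flux. Each well gets a 10 s baseline, compound with 180 s monitoring, then an EC80 dopamine stimulus with a second 180 s kinetic read.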
D1 ag: human D1 receptor agonism; activation, % at 2 µM; HEK293 T-REx D1 cells, calcium flux, agonist mode; P21728; 1% of 360,000 active; also: 0% is about no effect
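Agonism was scored from calcium flux recorded over 180 s (1 read/s) after pintool compound addition, following a 10-cycle baseline. Cells were inducible force-coupled HEK293 TREx D1, plated overnight at 30 C and loaded with no-wash calcium dye.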
TRHR enhancer: TRH receptor (human) allosteric enhancement; enhancement, % at 2 µM; 0.66% of 360,000 active; TRHR cells, fluo-8 calcium fluorescence, EC20 TRH enhancement; P34981; in the data active = enhancement above about 30%; also: 0% is about no effect
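Enhancer read-out: after compound pinning and an initial kinetic agonist-mode read, an EC20 of TRH (10 nM final) was injected and fluo-8 calcium signal (Ex 480/Em 530) followed at 1 s/cycle for 100 cycles in TRHR-expressing cells.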
D1 potentiator: enhances dopamine response at the human D1 receptor. HEK293 TREx D1 cells, calcium flux, dopamine EC20 potentiation. potentiation, % at 10 µM. 0.036% of 360,000 active. AID 504651; in the data active = potentiation above about 30%; also: 0% is about no effect
An asterisk follows results filed as active; . = no result shown; ! = a repeat was not active. Rule as the data show it, unless noted: active = activation above about 30%; inactive = the rest.

SMILES	TRHR agonist	D1 antagonist	D1 ag	TRHR enhancer	D1 potentiator
O=c1c(S(=O)(=O)c2ccccc2)cn(Cc2ccc(F)cc2)c2cc(N3CCCCC3)c(F)cc12	0	-44*	2	-3	-1
COc1ccc(-c2csc(C)n2)cc1	0	-1	0	-1	-9
CN1C(=O)C(CC(=O)Nc2ccc(F)cc2)N(Cc2ccco2)C1=S (stereo not given)	1	2	3	-2	2
CCN(CC(=O)Nc1c(F)cccc1F)C(=O)CNC(=O)c1ccc2ccccc2c1	0	20	11	9	.
CCCc1cc(C(=O)Nc2cc(Br)ccc2O)no1	0	-15	40*	-5	-4
CCN(CC(=O)NCc1ccc(F)cc1)Cc1nc2ccccc2c(=O)[nH]1	0	0	0	2	-1
CCOC(=O)CN(C(=O)CSc1nnc(-c2cccc(OC)c2)o1)c1ccc(F)cc1	-1	-22	56*	11	0
NNC(=O)c1ccc(COCC(F)(F)F)cc1	0	-12	1	12	4
Cc1csc(NC(=O)c2ccc(Cn3nc(C)c(Br)c3C)o2)n1	-1	-14	2	-9	-5
COc1cccc(-c2cc(C(F)(F)F)nc(NCCc3ccc(OC)c(OC)c3)n2)c1	1	-53*	11	-5	0
Cc1cc(C(=O)CSc2nnc3c(Cl)cc(Cl)cn23)c(C)n1C	0	-31*	1	-4	3
C=CCNC(=O)c1onc(CSc2ccc(Cl)cc2)c1C(=O)O	0	6	0	18	0
O=c1c2ccccc2nc(/C=C/c2ccc(O)cc2)n1CCc1ccccc1	2	-41*	3	-5	-7
CN(C)CC/C=C1\c2ccccc2Sc2ccc(Cl)cc21	1	-82*	22	-1	-3
Cc1cc(N2CCOCC2)nc(SCC(=O)c2ccccc2)n1	0	5	0	3	-3
CCn1c(O)c(/C=N/NC(=O)c2ccncc2)c(=O)n(CC)c1=S	-1	4	28	0	1
Cc1ccc(S(=O)(=O)N(C)CC(=O)N2CCCCCC2)cc1	0	-2	-4	33*	4
Cc1cc(NS(=O)(=O)c2ccc(Nc3nc(-c4ccc(C)c(C)c4)cs3)cc2)no1	-1	-11	68*	2	-11
O=C(NCCc1c[nH]c2ccccc12)C(=O)NCC(c1ccco1)N1CCN(c2ccc(F)cc2)CC1 (stereo not given)	0	5	2	10	1
O=[N+]([O-])c1ccccc1OCC(O)CNC1CCCC1 (stereo not given)	1	-6	6	-9	-1
Cc1cccc(Cn2cc(C(=O)Nc3ccc(S(N)(=O)=O)cc3)ccc2=O)c1	0	5	-1	14	-3
CCOc1ncccc1C(=O)OCC(=O)N1CCc2ccccc21	1	-2	2	9	0
CS(=O)(=O)N1CCC(C(=O)Nc2ccc(Cl)c(Cl)c2)CC1	4	-59*	20	-12	-5
CCOc1cc(CNCCN2CCOCC2)ccc1OCc1ccccc1Cl	-4	-22	37*	7	-5
CCOC(=O)C1=C(C)NC(SCC(=O)Nc2cc(C)on2)=C(C#N)C1c1cccs1 (stereo not given)	0	-48*	3	-6	-6
SMILES	TRHR agonist	D1 antagonist	D1 ag	TRHR enhancer	D1 potentiator
S=C(Nc1ccccc1Cl)NC1CC2CCCC(C1)N2C1CC1 (stereo not given)	1	-54*	4	-6	-4
Cc1ccc2cc(COC(=O)c3cccc([N+](=O)[O-])c3)c(=O)[nH]c2c1	0	-34*	1	-9	-7
COc1ccc(N2CCN(C(=O)CN3CCN(c4nc(-c5ccc(F)cc5)cs4)CC3)CC2)cc1	1	-15	9	7	-3
Cc1cccc(NC(=O)CSc2nc3n[nH]c(C)c3c(=N)n2-c2cccc(Cl)c2)c1	0	-35*	1	-5	-7
CCC1=NN2C(=N)/C(=C/c3cc(C)n(Cc4ccccc4)c3C)C(=O)N=C2S1	0	-51*	66*	2	-11
Cc1ccc(Nc2cc(C)c(C#N)c3nc4ccccc4n23)c(C)c1	2	-38*	-1	4	-9
Cc1nnc(SCC(=O)Nc2ccccc2F)n(N)c1=O	1	0	3	12	-1
COc1ccc(/C=C/C(=O)Nc2ccc(S(=O)(=O)Nc3cc(C)nc(C)n3)cc2)cc1OC	0	10	0	-1	-4
COc1ccc(C(=O)Nc2nc3ccc(OC)cc3s2)cc1	0	-12	3	-11	-2
CC(=O)c1ccc(N2CCN(C(=O)c3n[nH]c4ccccc34)CC2)cc1	-1	-33*	7	-3	1
COC(=O)c1ccccc1NC(=O)COC(=O)CO/N=C(\C)c1ccc2c(c1)OCO2	1	-31*	7	-7	0
CC(CCN1CCN(c2ccccn2)CC1)c1ccccc1 (stereo not given)	0	-28	-2	-1	-8
Nc1nc(-c2ccccn2)nc(N)c1Cc1ccc(Cl)cc1Cl	2	305	34*	4	51*
CCOC(=O)C(=CNc1cccc(N)n1)C(=O)OCC	0	-23	1	1	-6
COC(=O)c1cc(S(=O)(=O)NCc2cccc(OC)c2)cn1C	0	-19	3	10	-4
Cc1ccc(NC(=O)COC(=O)c2ccc(CN3CCCC3=O)cc2)c(Cl)c1	0	-44*	13	-2	.
Cc1ccsc1/C=N/n1c(-c2ccco2)n[nH]c1=S	0	4	2	-2	-2
CCn1c(CNC(=O)c2ccc(OC)c(OC)c2)nnc1SCC(=O)Nc1ccc(OC)cc1	0	7	7	4	-3
CCCCN(C)CC(O)Cn1cc(/C=C/C(=O)c2ccc(Br)cc2)c2ccccc21 (stereo not given)	7	-57*	126*	-3	-3
Cc1ccc(S(=O)(=O)N2CCN(C(=O)CCCOc3cccc(C)c3)CC2)cc1	-1	-39*	1	1	0
COc1cc(/C=c2\sc3nc(-c4ccncc4)nn3c2=O)ccc1OC(C)=O	1	-5	3	-3	-3
Cc1ccc(-n2c(SCC(=O)NC3CCCCC3)nc3c(c2=O)SCC3)cc1	0	12	-1	-1	-2
CC1=Nc2cc(C(=O)N3CCCCC3)ccc2Sc2ccc(C)cc21	-1	-44*!	12	-8	-6
Cc1cc(C)cc(NC(=O)C(NCCN2CCOCC2)c2ccccc2)c1 (stereo not given)	0	-54*	6	0	-7

Assay outcomes as filed in PubChem.
